In test [1] the test system is Plasmodium falciparum Sir2 (PF13_0152, Sir2A). Kind of test: pfSir2 binders on small-molecule microarrays, primary screen, biochemical, small-molecule microarray, 635 nm fluorescence (AID 1098).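 Also: score merges spot fluorescence intensity with its signal-to-noise ratio.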 The conditions noted are these: small-molecule microarray binding, fluorescence 635 nm; higher = more signal.
Test [2] can be described thus: small-molecule microarray binders of probe aDKK1, primary screen, biochemical, biotinylated probe, 635/667 nm fluorescence (AID 1099).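 Also: score merges 667nm spot fluorescence with signal to noise across triplicate slides; reference of the scale not given here.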 Particulars: higher = more signal.
Test [3] can be described thus: small-molecule microarray binders of probe aCHRDL2, primary screen, biochemical, biotinylated probe, 635/667 nm fluorescence (AID 1100). Particulars: higher = more signal.
Test [4] in a line: splicing luciferase reporter signal modulators, primary screen, spliceosome inhibition project, cell-based, HEK293, splice +/- reporter (AID 1101).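 Also: HEK293 cells carrying a splicing-competent luciferase reporter gene; test concentration not given here.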 Particulars: luminescence, 24 h, higher = more signal, called active from +8 up or from −8 down. In general terms: Reporter assays use an easily measured gene product as a stand-in for the process of interest.
Test [5] addresses Fibroblast growth factor 10 (Homo sapiens) (UniProt O15520). Description: FGF10 binders on small-molecule microarrays, primary screen, biochemical, small-molecule microarray, 635 nm fluorescence (AID 1102). Particulars: FGF10 binding, fluorescence 635 nm, higher = more signal.
Test [6] has as its system glycogen synthase kinase-3 (GSK3A per assay name; protocol says GSK3B). Kind of test: GSK3 binders on small-molecule microarrays, primary screen, biochemical, small-molecule microarray, 635 nm fluorescence, GSK3A (AID 1103). Also: the record names both GSK3A and GSK3B. Particulars: small-molecule microarray binding, fluorescence 635 nm; higher = more signal.
Test [7] deals with Epidermal growth factor receptor (Homo sapiens) (UniProt P00533). Description: EGFR binders on small-molecule microarrays, primary screen, biochemical, small-molecule microarray, 635 nm fluorescence (AID 1104).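 Also: score merges 667 nm emission intensity with spot signal to noise over triplicate slides.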 The conditions noted are these: EGFR binding, higher = more signal.
Sequence of Epidermal growth factor receptor (Homo sapiens) (P00533 whole entry, looked up): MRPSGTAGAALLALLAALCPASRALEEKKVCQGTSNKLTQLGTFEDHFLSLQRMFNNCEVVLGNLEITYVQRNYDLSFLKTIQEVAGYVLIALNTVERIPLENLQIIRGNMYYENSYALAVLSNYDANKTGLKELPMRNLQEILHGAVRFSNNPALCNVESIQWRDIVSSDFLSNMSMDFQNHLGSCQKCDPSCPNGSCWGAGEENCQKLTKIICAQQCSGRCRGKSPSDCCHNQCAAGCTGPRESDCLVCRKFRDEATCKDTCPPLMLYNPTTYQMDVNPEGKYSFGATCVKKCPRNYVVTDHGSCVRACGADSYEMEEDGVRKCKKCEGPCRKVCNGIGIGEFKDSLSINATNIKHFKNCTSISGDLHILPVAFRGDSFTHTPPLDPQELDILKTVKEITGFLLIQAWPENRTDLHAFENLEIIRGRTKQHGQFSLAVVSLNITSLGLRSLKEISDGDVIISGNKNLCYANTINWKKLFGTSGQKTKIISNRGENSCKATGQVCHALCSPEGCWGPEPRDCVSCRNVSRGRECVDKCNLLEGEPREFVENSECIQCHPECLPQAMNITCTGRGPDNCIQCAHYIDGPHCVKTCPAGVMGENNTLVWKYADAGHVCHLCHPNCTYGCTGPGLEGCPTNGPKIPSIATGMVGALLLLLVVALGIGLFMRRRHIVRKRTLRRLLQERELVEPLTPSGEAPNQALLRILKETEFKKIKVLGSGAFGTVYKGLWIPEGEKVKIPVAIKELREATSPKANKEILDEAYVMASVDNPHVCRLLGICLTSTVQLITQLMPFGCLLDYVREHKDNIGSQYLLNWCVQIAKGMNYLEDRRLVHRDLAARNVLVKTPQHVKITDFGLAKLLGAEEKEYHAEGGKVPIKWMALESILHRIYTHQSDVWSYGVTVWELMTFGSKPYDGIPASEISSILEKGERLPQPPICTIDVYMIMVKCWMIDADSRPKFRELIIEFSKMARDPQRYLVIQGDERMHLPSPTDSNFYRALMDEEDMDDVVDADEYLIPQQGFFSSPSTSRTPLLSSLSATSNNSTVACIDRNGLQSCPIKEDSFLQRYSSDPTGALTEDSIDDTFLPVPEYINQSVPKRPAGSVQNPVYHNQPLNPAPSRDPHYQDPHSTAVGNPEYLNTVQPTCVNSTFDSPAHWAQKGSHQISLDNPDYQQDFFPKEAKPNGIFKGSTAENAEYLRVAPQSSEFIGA
The target in test [8] is Follistatin-related protein 3 (Homo sapiens) (UniProt O95633). Kind of test: FSTL3 binders on small-molecule microarrays, primary screen, biochemical, small-molecule microarray, 635 nm fluorescence (AID 1105).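 Also: score merges emission near 667 nm and signal to noise per printed spot across three slides.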 Particulars: FSTL3 binding, higher = more signal.
Sequence of Follistatin-related protein 3 (Homo sapiens) (O95633 whole entry, looked up): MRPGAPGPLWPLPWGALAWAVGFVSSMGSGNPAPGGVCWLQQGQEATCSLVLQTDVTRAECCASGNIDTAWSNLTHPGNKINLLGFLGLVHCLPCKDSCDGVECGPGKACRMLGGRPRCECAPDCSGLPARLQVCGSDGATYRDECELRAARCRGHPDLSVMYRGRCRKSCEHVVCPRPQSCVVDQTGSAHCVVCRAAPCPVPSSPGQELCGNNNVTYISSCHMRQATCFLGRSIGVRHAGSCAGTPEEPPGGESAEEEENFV
In test [9] the target is Dickkopf-related protein 1 (Homo sapiens) (UniProt O94907). Description: DKK1 binders on small-molecule microarrays, primary screen, biochemical, small-molecule microarray, 635 nm fluorescence scan (AID 1106).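 Also: score merges emission near 667 nm with signal to noise over three replicate slides.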 The conditions noted are these: DKK1 binding, higher = more signal.
Sequence of Dickkopf-related protein 1 (Homo sapiens) (O94907 whole entry, looked up): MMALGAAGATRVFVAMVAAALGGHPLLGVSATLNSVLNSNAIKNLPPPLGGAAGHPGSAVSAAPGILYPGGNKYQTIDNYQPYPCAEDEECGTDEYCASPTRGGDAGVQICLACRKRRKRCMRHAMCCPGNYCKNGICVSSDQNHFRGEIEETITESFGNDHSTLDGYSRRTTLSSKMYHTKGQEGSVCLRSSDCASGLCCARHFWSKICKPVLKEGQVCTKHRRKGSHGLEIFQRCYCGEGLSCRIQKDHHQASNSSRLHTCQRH
In test [10] the test system is Inhibin beta A chain (activin A). Kind of test: INHBA (activin A) binders on microarrays, primary screen, biochemical, small-molecule microarray, 635 nm fluorescence scan (AID 1107).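 Also: mouse activin A protein probed at 4.33 µg/mL on printed slides; score merges bound-protein fluorescence near 667 nm with spot signal-to-noise.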 The conditions noted are these: small-molecule microarray binding, higher = more signal.

Activity calls are given as the source filed them.

Sequence of Fibroblast growth factor 10 (Homo sapiens) (O15520 whole entry, looked up): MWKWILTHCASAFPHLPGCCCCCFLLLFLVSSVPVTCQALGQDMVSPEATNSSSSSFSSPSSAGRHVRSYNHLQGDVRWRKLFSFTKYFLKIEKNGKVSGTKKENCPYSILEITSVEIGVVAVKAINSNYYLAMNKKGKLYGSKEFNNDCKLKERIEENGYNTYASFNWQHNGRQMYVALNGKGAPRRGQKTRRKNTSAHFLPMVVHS

In the case of `Cc1ccc(F)cc1S(=O)(=O)N[C@H]1CCN(Cc2ccc(OC(C)C)cc2)C1`, the composite z-score in test [1] was 1.23; in [2], -0.322; in test [3], -0.747; in test [5], 0.44; in test [6], 0.0619; in [7], -0.437. Besides, the values for the composite z-score in [8], in [9] and in [10] were 0.195, 0.577 and -0.22, respectively. Moreover, the z-score in test [4] was -0.24 (inactive).
Consider `COc1cc(C(O)C2C=CC3C(=O)N(c4ccccc4)C(=O)C3N2Nc2ccccc2F)cc(OC)c1OC` (stereo not given), for which the composite z-score in [1] was 1.41; in test [2], 0.521; in test [3] it was 0.55; in [5] it was 1.35; in test [6], 1.34; in test [7], -0.117. Moreover, the composite z-score was 0.479 in [8], -0.0657 in test [9] and 0.519 in [10]. In test [4], the z-score is 0.392 (inactive).
In the case of `C=CC[C@@]12N=C(c3ccc(OCCCO)cc3)O[C@@H]1c1ccccc1N(CCC)C2=O`, the composite z-score in test [1] was found to be 1.58; in [2], 0.257; in test [3] it was 0.952; in test [5], 0.85; in test [6], 1.25; in [7], 0.153. For the same compound, the composite z-score in test [8] was 1.15; in test [9] it was -0.0879; in test [10] it was 1.19. Moreover, the z-score in test [4] is -0.457 (inactive).
Take `CC=CC(O)C1C=CC2C(=O)NC(=O)C2N1Nc1ccc(Cl)cc1Cl` (stereo not given): the composite z-score in test [1] was 0.547; in test [2] it was 0.171; in test [3], 0.55; in [5], 0.506; in test [6], -1.11; in [7], 0.277. The composite z-score is 0.46 in test [8], 0.522 in [9] and 1.42 in test [10]. Further, the z-score in [4] was 1.9 (inactive).
Take `O=C1O[C@H](Cc2ccccc2)[C@@H]2[C@H]3C=CCCC=C3CN2[C@H]1Cc1ccc(O)cc1`: the composite z-score in test [1] was 0.968; in [2] it was -0.271; in test [3], -0.0179; in test [5], -0.36; in test [6], -1.16; in [7] it was -0.317. Also, the composite z-score in test [8] is -0.17; in test [9] it was -0.0128; in test [10] it was 0.991. For the same compound, in test [4], the z-score was 0.192 (inactive).
For the compound `C=C(CCCC)/C(=C/C[C@H](OC(=O)c1ccncc1)c1ccccc1OCCO)c1cc(C(=O)OC)ccc1OC`, the composite z-score in [1] was 0.209; in [2], -0.126; in test [3], 0.023; in [5] it was 0.864; in [6] it was 0.325; in test [7] it was 0.0323. The composite z-score in [8] came to 0.636; in [9], 0.273; in [10], 1.17. Moreover, the z-score in test [4] was -0.63 (inactive).
For `C[N+](C)(C)CCCC[C@@H]1NC(=O)[C@@H]2C[C@H](C(=O)NCc3ccc(F)cc3)[C@H](c3ccc(O)cc3)N2C1=O`, the composite z-score in test [1] is 1.12; in test [2], -0.277; in test [3], 0.216; in test [5], 0.535; in test [6], -0.933; in [7] it was -0.617. The composite z-score in [8] is -0.249; in test [9], 0.549; in test [10], -0.879. Also, the z-score in [4] is 1.26 (inactive).
Regarding `COc1ccc([Si](C)(C)[C@@H]2[C@@H](CC(=O)N3Cc4ccccc4C[C@H]3CO)O[C@]3(C(=O)N(Cc4cccc(N5CCOC5=O)c4)c4ccccc43)[C@H]2C)cc1`, the composite z-score is 1.21 in [1]; -0.503 in [2]; -0.562 in [3]; 0.628 in [5]; 0.717 in test [6]; 1.01 in test [7]. The composite z-score came to 1.37 in test [8], 1.21 in test [9] and 0.792 in [10]. In addition, the z-score in [4] was -0.589 (inactive).
Consider `C=CC[C@@]1(C(=O)OC)N=C(c2ccc(OCCCO)cc2)O[C@@H]1c1ccccc1N=[N+]=[N-]`, for which the composite z-score in test [1] is 1.5; in test [2] it was 0.6; in [3] it was 1; in test [5], 1.32; in test [6] it was 1.32; in test [7], 1.38. The results for the composite z-score in [8], in [9] and in [10] were 1.22, 0.685 and 0.767, respectively. The z-score in test [4] was -1.61 (inactive).
As for `CC(C)C[C@H]1NC(=O)C([C@@H](C)OCc2ccccc2)NC(=O)[C@@]23C(=O)N[C@@H](Cc4ccccc4)C2[C@H](C)[C@@]2(C)O[C@H]2C3/C=C/C/C=C\CNC1=O` (stereo not given in full), the composite z-score in test [1] was 0.884; in test [2], -0.261; in test [3] it was -0.493; in test [5], 1.03; in test [6], 1.12; in [7], 0.583. Also, the composite z-score in [8] worked out at 1.47; in test [9] it was 0.917; in [10], 1.24. Besides, in test [4], the z-score is -0.138 (inactive).
Consider `CC(C)(C)N1CC=CC23O[C@@H]4/C=C\CCCOC(=O)C4[C@H]2C(=O)N(CCCO)[C@@H]3C1=O` (stereo not given in full), for which the composite z-score in test [1] is 1.18; in test [2], -0.396; in test [3], -0.006; in test [5], -0.795; in test [6] it was -0.416; in [7] it was -1.33. The results for the composite z-score in [8], in test [9] and in [10] were -0.996, -1.07 and 0.076, respectively. Further, the z-score in test [4] is 0.539 (inactive).
As for `O=C1O[C@@H](c2ccccc2)[C@@H](c2ccccc2)N2[C@@H](c3ccc(OCCO)cc3)[C@]3(C(=O)Nc4ccc(C#CC5(O)CCCCCC5)cc43)[C@@H](C(=O)O)[C@H]12`, the composite z-score worked out at 1.46 in test [1]; 0.623 in test [2]; 0.457 in test [3]; 0.372 in test [5]; 0.995 in test [6]; 0.146 in test [7]. In addition, the composite z-score in [8] was 0.401; in test [9], -0.0236; in test [10], 0.2. The z-score in test [4] was -0.702 (inactive).
On to `CCOC(=O)c1cn(C[C@H](Cc2ccccc2)NC(=O)N[C@H](CO)CCc2oc(C(C)=O)c(C(=O)OC)c2C(=O)OC)nn1`, for which the composite z-score was 0.559 in [1]; 0.0549 in [2]; -0.398 in test [3]; 1.37 in [5]; 1.28 in test [6]; 0.956 in test [7]. Also, the figures for the composite z-score in [8], in [9] and in test [10] were 1.49, 1.1 and -0.0083, respectively. For the same compound, the z-score in [4] is -1.1 (inactive).
As for `COC(=O)[C@@]1(Cc2ccc(F)cc2)[C@H]2c3cc(C(=O)N4CCCC4)n(Cc4cc(F)cc5c4OCOC5)c3C[C@H]2CN1C(=O)c1ccccc1`, the composite z-score in [1] was 0.672; in test [2] it was 1.14; in test [3], 1.06; in [5], 0.762; in [6], -0.0785; in test [7], 0.0228. Moreover, the composite z-score in test [8] is 1.3; in test [9], -0.334; in test [10], 0.888. In addition, the z-score in test [4] was -0.844 (inactive).
In the case of `NC(=O)NCC#Cc1ccc2c(c1)[C@]1(C(=O)N2)[C@H](c2ccc(OCCO)cc2)N2[C@H](c3ccccc3)[C@H](c3ccccc3)OC(=O)[C@H]2[C@@H]1C(=O)NC[C@H](O)c1ccccc1`, the composite z-score is 1.24 in test [1]; 0.0619 in test [2]; 0.909 in test [3]; 0.131 in test [5]; -0.708 in test [6]; -0.256 in test [7]. In addition, the figures for the composite z-score in [8], in [9] and in [10] were -0.216, -0.229 and 0.902, respectively. In addition, the z-score in test [4] was 0.199 (inactive).

Source of the values: PubChem BioAssay.
